Reference: the supplement of paper PMC6522484
± gives the standard deviation of the averaged measurements.

Experiments:
[1] = test system: DLD1; experiment: cell viability (CellTiter-Glo) relative to plate median (fraction of plate median); higher = more viable cells; details: 5 µM; treatment time 24 h; reporter: 7TFP
Method in brief: (§1)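 On parallel plates, a Tecan F500 reader recorded either firefly luciferase or CellTiterGlo luminescence. The plates held colorectal cancer cells stably transduced with lentiviral TCF/Wnt firefly luciferase reporters (7TFP or TCF4/Wnt), seeded in 384-well format and treated 24 h later with library compounds at a final 5 µM for 24 h. Per-well signals were normalised to the plate median (webcellHTS2, additive, no log transformation), and two independent replicates were averaged.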

[2] = test system: HCT116; experiment: as above; details: 5 µM; treatment time 24 h; reporter: TCF4/Wnt
Method in brief: as §1

[3] = test system: SW480; experiment: as above; details: 5 µM; treatment time 24 h; reporter: 7TFP
Method in brief: as §1

[4] = test system: DLD1; experiment: TCF/Wnt firefly luciferase reporter signal relative to plate median (fraction of plate median); higher = higher Wnt reporter signal; details: 5 µM; treatment time 24 h; reporter: 7TFP
Method in brief: as §1

[5] = test system: SW480; experiment: as above; details: 5 µM; treatment time 24 h; reporter: 7TFP
Method in brief: as §1

| Structure (SMILES) | cell viability [1] | cell viability [2] | cell viability [3] | TCF/Wnt firefly luciferase reporter signal [4] | TCF/Wnt firefly luciferase reporter signal [5] |
| --- | --- | --- | --- | --- | --- |
| CC(=O)O[C@H]1C[C@H](O[C@H]2[C@@H](O)C[C@H](O[C@H]3[C@@H](O)C[C@H](O[C@H]4CC[C@@]5(C)[C@H](CC[C@@H]6[C@@H]5C[C@@H](O)[C@]5(C)[C@@H](C7=CC(=O)OC7)CC[C@]65O)C4)O[C@@H]3C)O[C@@H]2C)O[C@H](C)[C@H]1O[C@@H]1O[C@H](CO)[C@@H](O)[C@H](O)[C@H]1O | 0.65 ± 0.044 | 0.636 ± 0.0042 | 0.851 ± 0.078 | 0.264 ± 0.13 | 0.584 ± 0.057 |
| Cc1[nH]c2ccccc2c1CN(C)C | 1.05 ± 0.014 | 1.18 ± 0.11 | 1.085 ± 0.0071 | 1.07 ± 0.11 | 1.07 ± 0.057 |
| O=C(O)CCC1NCC2CC1CN1CCCCC21 (stereo not given) | 0.999 ± 0.044 | 1.08 ± 0.042 | 0.971 ± 0.023 | 1.27 ± 0.28 | 1.11 ± 0.078 |
| C[C@]12CC[C@H]3[C@@H](CC[C@]4(O)C[C@@H](O)CC[C@]34C=O)[C@@]1(O)CC[C@@H]2C1=CC(=O)OC1 | 0.579 ± 0.021 | 0.502 ± 0.12 | 0.746 ± 0.046 | 0.226 ± 0.12 | 0.58 ± 0.054 |
| CC(=O)O[C@@H]1CC[C@@]2(C)[C@@H](CC[C@@H]3[C@@H]2CC[C@]2(C)C(=O)CC[C@@H]32)C1 | 1.025 ± 0.0071 | 0.924 ± 0.28 | 1.01 ± 0.04 | 1.15 ± 0.035 | 1.08 ± 0.099 |
| CC[C@H](C)[C@H]1O[C@]2(C=C[C@@H]1C)C[C@@H]1C[C@@H](C/C=C(\C)[C@@H](O[C@H]3C[C@H](OC)[C@@H](O[C@H]4C[C@H](OC)[C@@H](O)[C@H](C)O4)[C@H](C)O3)[C@@H](C)/C=C/C=C3\CO[C@@H]4[C@H](O)C(C)=C[C@@H](C(=O)O1)[C@]34O)O2.CO[C@H]1C[C@H](O[C@H]2[C@H](C)O[C@@H](O[C@@H]3/C(C)=C/C[C@@H]4C[C@@H](C[C@]5(C=C[C@H](C)[C@@H](C(C)C)O5)O4)OC(=O)[C@@H]4C=C(C)[C@@H](O)[C@H]5OC/C(=C\C=C\[C@@H]3C)[C@]54O)C[C@@H]2OC)O[C@@H](C)[C@@H]1O | 0.893 ± 0.083 | 0.931 ± 0.0028 | 1.01 | 0.977 ± 0.089 | 0.987 ± 0.033 |
| COP(=S)(OC)Oc1ccc(Sc2ccc(OP(=S)(OC)OC)cc2)cc1 | 1.025 ± 0.0071 | 1.06 ± 0.014 | 0.987 ± 0.011 | 1.06 ± 0.092 | 1.04 ± 0.014 |
| CNC(C)C(O)c1ccccc1 (stereo not given) | 1.08 ± 0.021 | 1.09 ± 0.014 | 1.07 ± 0.042 | 1.1 ± 0.078 | 0.905 ± 0.071 |
| O=C1NC(=O)C(=O)C(=O)N1 | 1.01 ± 0.057 | 0.935 ± 0.063 | 0.945 ± 0.014 | 0.829 ± 0.03 | 0.901 ± 0.064 |
| CC(=O)OC1CCC23C(=O)OC45CCC(C6=CC(=O)OC6)C4(C)CCC2C5CCC3(O)C1 (stereo not given) | 0.688 ± 0.011 | 0.397 ± 0.066 | 0.7175 ± 0.0021 | 0.202 ± 0.05 | 0.389 ± 0.011 |
| COc1ccc(CCN2CCC(Nc3nc4ccccc4n3Cc3ccc(F)cc3)CC2)cc1 | 0.977 ± 0.089 | 0.982 ± 0.069 | 1.06 ± 0.021 | 1.01 ± 0.017 | 1.035 ± 0.0071 |
| CC1C=CC=CCCC=CC=CC=CC=CC(OC2OC(C)C(O)C(N)C2O)CC2OC(O)(CC(O)C(O)CCC(O)CC(O)CC(O)CC(=O)OC(C)C(C)C1O)CC(O)C2C(=O)O (stereo not given) | 0.932 ± 0.04 | 0.906 ± 0.023 | 0.973 ± 0.031 | 0.874 ± 0.0014 | 0.762 ± 0.0092 |
| C=C(C)c1cc2cc(C(C)=O)c(O)cc2o1 | 1.14 ± 0.13 | 1.06 ± 0.071 | 1.07 ± 0.057 | 1.21 ± 0.29 | 1.12 ± 0.085 |
